# Screening results as filed in PubChem.
# Rows were chosen to be rich in hits. Some 8% of all compounds tested hit in one or more screens of this group.
# KB-V1 cytotox = qHTS assay for MDR1-selective chemotherapeutics: Primary screen using the drug-selected MDR subline cells KB-V1; KB-V1 MDR cells viability, CellTiter-Glo, 72 h; Potency, µM (top dose mostly 46.1 µM), hits mostly cytotoxic; actives 3.4% (n = 400,000); also: % is scaled to controls: 0 for no effect and ±100 for the full control effect; nearly all actives have a fitted effect of over 60% in size
#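 Luminescent ATP read-out (CellTiter-Glo, 10 min) measures survival of drug-selected KB-V1 MDR cells after 72 h, 37 degrees C compound exposure. Medium: phenol-red-free DMEM, 10% FBS. Values from fitted concentration-response curves.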
# MCF10A rerep = A quantitative high throughput screen for small molecules that induce DNA re-replication in MCF 10a normal breast cells | AID 624296, 2012 | Potency, µM (doses to about 46.1 µM), inactives show top-dose activity, positive = re-replication, hits mostly activators | actives 2.9% (n = 350,000) | MCF 10A DNA re-replication, Hoechst nuclear intensity, 48 h; also: % of control where 0% means no effect; nearly all actives have a fitted effect of over 50% in size
# SW480 rereplic = A quantitative high throughput screen for small molecules that induce DNA re-replication in SW480 colon adenocarcinoma cells; SW480 DNA re-replication, Hoechst DNA content imaging, 48 h; Potency, µM (highest dose often 46.1 µM), for inactives: at the top dose re-replication activation, actives largely listed as activators; actives 1.8% (n = 340,000); AID 624297, 2012; also: % of control where 0% means no effect; nearly all actives have a fitted effect of over 55% in size
#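 SW480 cells exposed to compounds for 48 hr at 37 C, 5% CO2, then Hoechst-stained 40 min. Nuclear DNA content imaged by fluorescence scanning (405 nm excitation, 500-530 nm emission); re-replication scored as increased high-intensity nuclei.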
# HT1080-NT tox = qHTS for induction of synthetic lethality in tumor cells producing 2HG: qHTS for the HT-1080-NT fibrosarcoma cell line. HT-1080-NT fibrosarcoma viability, CellTiter-Glo ATP luminescence, 48 h. Potency, µM (doses to about 46.1 µM), for the others: at the top dose activity, negative = less viability, hits mostly cytotoxic. actives 1.6% (n = 360,000). AID 686970, 2013;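 also: NT is the 2HG producing partner of a matched IDH1 knockdown line; 0% = DMSO-treated cells and -100% = media-only wells without cells; nearly all actives have a fitted effect of over 55% in size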
#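 Read-out is CellTiter-Glo luminescence after 10 minutes at room temperature, following 48 hours' compound treatment of HT-1080-NT cells (750 cells/well, RPMI, 5% FBS, 37 degrees C).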
# HT1080 IDH1KD tx = qHTS for induction of synthetic lethality in tumor cells producing 2HG: qHTS for the HT-1080-IDH1KD cell line. HT-1080 IDH1 knockdown viability, ATP luminescence, 48 h. Potency, µM (series often up to 46.1 µM), inactives show top-dose activity, negative = toxicity, most hits filed as cytotoxic. actives 2% (n = 360,000). AID 686971, 2013;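 also: 0% = DMSO wells and -100% = cell-free medium wells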
#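 IDH1KD HT-1080 cells, 750/well, RPMI + 5% FBS; compound pinned after 2 h settling; 48 h, 37 °C; CellTiter-Glo luminescence; % activity normalised to DMSO and no-cell wells; curves fitted, classed by r2 and efficacy.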
# KB-3-1 tox = qHTS assay for MDR1-selective chemotherapeutics: Primary screen using the parental adenocarcinoma cell KB-3-1; AID 1347075, 2019; KB-3-1 viability, CellTiter-Glo ATP luminescence, 72 h; actives 1.4% (n = 400,000); Potency, µM (highest dose often 46.1 µM), most hits filed as cytotoxic; also: % is scaled to controls: 0 for no effect and ±100 for the full control effect; nearly all actives have a fitted effect of over 60% in size
#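 Multi-concentration cytotoxicity screen in KB-3-1 cells grown in DMEM lacking phenol red with 10% FBS. After 72 h at 37 °C with compound, ATP-dependent luminescence was recorded.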
# * hit, by the source's call; i = inactive; ? = inconclusive; nt = no result given; [ ] = dose if it differs, or a comment. Calls follow the shape of the dose curve; as a rule, active = well fitted curve in the direction sought with a large enough effect; inconclusive = small, poorly fitted or top-dose-only effect, or another doubt; inactive = no such curve, though single readings can be large; an effect the other way counts as inactive or inconclusive. Potency is read from the fitted curve at half-maximal effect.
SMILES,KB-V1 cytotox,MCF10A rerep,SW480 rereplic,HT1080-NT tox,HT1080 IDH1KD tx,KB-3-1 tox
CN(CC(=O)Nc1cccc(F)c1)S(=O)(=O)c1ccc2c(c1)n(C)c(=O)c(=O)n2C,?,nt,nt,nt,nt,i
CCCCS(=O)(=O)CC(O)CSc1nc(-c2ccc(C)cc2)cc(-c2ccccc2)c1C#N (centres undefined),i,nt,nt,nt,nt,i
COc1ccc(NC(C)C(=O)N/N=C/c2ccccc2OCc2cccc(Br)c2)cc1 (centres undefined),?,?,?,-27%,-18%,23µM*
COC(=O)N/N=C/c1cn(Cc2ccccc2Cl)c2ccccc12,i,12%,-1%,-19%,?,i
O=C(CCC1CCCC1)Nc1ccccc1-c1ccccc1,18µM*,-33%,-63%,-1%,-5%,i
COc1cc(/C=C/c2ccc3cccc(O)c3n2)cc(OC)c1OC,?,?,17%,8.2µM*,6.5µM*,?
Cc1ccc(NC(=S)NNC(C)(C)C)cc1,i,-1%,?,?,18µM*,i
N#CC1C(=O)c2ccccc2C1c1ccccc1 (centres undefined),i,15µM*,18µM*,?,12µM*,i
CCOCCCn1c(SCC(=O)NCc2ccc3c(c2)OCO3)nc2ccccc2c1=O,15µM*,13%,-1%,2%,1%,i
Cc1cc(N2C(=O)C(O)=C(C(=O)c3ccc(C)o3)C2c2cccs2)no1 (centres undefined),5.2µM*,7%,?,-21%,-26%,?
O=C(N/N=C/c1ccc(O)c(O)c1)c1cccc(S(=O)(=O)N2CCCCC2)c1,i,-2%,-1%,0%,-2%,i
C/C(=N\NC(=O)c1cccc(S(=O)(=O)Nc2ccc(C)cc2C)c1)c1ccncc1,i,0%,-5%,-1%,-1%,i
CC1Cc2ccccc2N1C(=S)NC(=O)c1ccc(Cl)cc1Cl (centres undefined),16µM*,13%,5%,-3%,-3%,i
COc1ccccc1NC(=O)N1CCC(c2nc3cc(C)c(C)cc3[nH]2)CC1,9.2µM*,3.7µM*,5.8µM*,5.8µM*,5.8µM*,1.6µM*
N=C1C(=O)OCC1c1ccccc1NC(=O)Nc1ccccc1 (centres undefined),?,2%,-5%,-5%,-1%,i
CC(/C=C/c1ccccc1)=N/NC(=O)CNC(=O)c1ccc2c(c1)OCO2,i,?,-1%,-12%,-20%,i
CC1Cc2ccccc2N1C(=O)CSc1nnc(Cc2ccccc2)n1CCc1ccccc1 (centres undefined),3.3µM*,?,?,-13%,-27%,i
Cc1nc(-c2ccccn2)sc1C(=O)Nc1ccc(Cl)c(Cl)c1,18µM*,6%,0%,-8%,1%,i
COc1ccc(NC(=O)c2ccccc2NS(=O)(=O)c2ccc(CNC(C)=O)cc2)c(OC)c1,i,5.2µM*,-41%,13µM*,?,?
Cc1cc2c(cc1S(=O)(=O)CCC(=O)N1CCCCC1C)OCC(=O)N2 (centres undefined),i,nt,nt,nt,nt,i
COc1ccc(S(=O)(=O)N2CCN(C(=O)c3c(C)nn(-c4ccccc4)c3Cl)CC2)cc1,?,?,20%,-5%,-7%,i
COc1cccc(Cn2c(=O)n(CC3CCC(C(=O)N4CCCCC4)CC3)c(=O)c3sccc32)c1 (centres undefined),i,nt,nt,nt,nt,i
COCCCn1c(=NC(=O)c2ccncc2)c(C#N)cc2c(=O)n3cccc(C)c3nc21,i,787%[0.0737 µM],?,-5%,-7%,i
Cc1nn(C)cc1CN1CCCC(C(=O)c2ccc(-c3ccccc3)c(F)c2)C1 (centres undefined),?,?,4%,?,?,i
COc1ccc(Nc2ncnc3c2cnn3Cc2ccccc2)cc1OC,18µM*,15%,5%,?,?,i
SMILES,KB-V1 cytotox,MCF10A rerep,SW480 rereplic,HT1080-NT tox,HT1080 IDH1KD tx,KB-3-1 tox
CCN1/C(=C/c2cccc[n+]2C)Sc2ccc(OC)cc21,i,19%,1%,?,?,?
CN(CCC(=O)Nc1ccc(Cl)cc1)Cc1ccccc1,i,1%,-3%,21µM*,15µM*,?
O=c1[nH]c2ccccc2nc1N1CCOCC1,i,-4%,-5%,?,12%,i
S=C(Nc1ccccc1Cl)Nc1ccc(Cl)cc1Cl,i,10%,-15%,10%,15%,i
Cc1ccc(-c2c[n+]3c(n2-c2ccccc2)SCC3)cc1,i,2%,-8%,-28%,?,3.3µM*
Cc1ccc(-c2nn3c(C)nnc3c3ccccc23)cc1S(=O)(=O)NC(C)(C)CO,i,11µM*,0%,-10%,?,i
CN(Cc1ccc(F)cc1)Cc1nc(-c2cnccn2)no1,i,-4%,13µM*,20%,13%,i
Cc1ccc(S(=O)(=O)N(CC(=O)Nc2ccc(Cl)c([N+](=O)[O-])c2)C2CCCCC2)cc1,4.6µM*,?,?,-1%,-23%,?
CCN(CC)S(=O)(=O)c1ccc(OC)c(NC(=O)c2cccc(C)c2[N+](=O)[O-])c1,i,23%,19%,-8%,0%,i
O=C(Cc1ccc2ccccc2c1)NO,nt,nt,nt,24%,19%,nt
COc1ccc(-c2cc3nc(-c4ccccc4)cc(N4CCN(C(=O)c5ccsc5)CC4)n3n2)cc1,i,nt,nt,0%,-1%,i
CN(CC(=O)Nc1ccc(F)cc1)c1ccc(S(=O)(=O)N2CCCCC2)cc1[N+](=O)[O-],13µM*,-3%,nt,-22%,-22%,i
Cc1cc(NC(=O)Nc2ccc(C)c(C)c2)no1,i,0%,?,29µM*,-4%,i
CC(C)(C)C(=O)Nc1sc(-c2ccccc2)cc1C(=O)O,?,0%,-2%,?,?,6.5µM*
CC[C@]12c3[nH]c4ccc(Cl)cc4c3CCN1C(=O)[C@@H](CC(=O)NC/C=C(\C)CCC=C(C)C)C[C@@H]2C(=O)N1CCN(C(=O)c2ccco2)CC1,i,?,9%,?,15µM*,i
COCCCNC(=O)c1c(N)n(-c2cccc(S(N)(=O)=O)c2)c2nc3ccccc3nc12,i,18µM*,21µM*,-21%,-12%,i
CCOC(=O)c1c(C)n(C)c2ccc(OCC(O)CN3CCCCCC3)cc12 (centres undefined),i,8%,11%,-23%,-9%,i
Nc1nc2ccccc2cc1C(=O)NCc1ccc(-c2ccccc2)cc1,2.6µM*,nt,nt,?,1.3µM*,2.3µM*
